# This is a sample that favours compounds with a hit; in the whole collection about 4.5% have one here.
# EBNA-1 inh: blocks EBNA-1 binding to DNA. 300,000 compounds, 0.34% hits. EBNA-1 DNA binding, fluorescence polarization. inhibition, % at 14.8 µM. AID 1950; in the data active means inhibition above about 28%
# dFosB activator: activators of mouse delta FosB homodimer | P13346 | purified delta FosB, TAMRA-CDK5 oligo fluorescence polarization; percent of positive-control signal above neutral wells | activation, % at 25 µM | 340,000 compounds, 0.99% hits;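 active means mean activation above about 17%, with every replicate also reaching it, limit read from the data, passing the limit was not always enough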
# Target sequence (P13346 whole entry, looked up): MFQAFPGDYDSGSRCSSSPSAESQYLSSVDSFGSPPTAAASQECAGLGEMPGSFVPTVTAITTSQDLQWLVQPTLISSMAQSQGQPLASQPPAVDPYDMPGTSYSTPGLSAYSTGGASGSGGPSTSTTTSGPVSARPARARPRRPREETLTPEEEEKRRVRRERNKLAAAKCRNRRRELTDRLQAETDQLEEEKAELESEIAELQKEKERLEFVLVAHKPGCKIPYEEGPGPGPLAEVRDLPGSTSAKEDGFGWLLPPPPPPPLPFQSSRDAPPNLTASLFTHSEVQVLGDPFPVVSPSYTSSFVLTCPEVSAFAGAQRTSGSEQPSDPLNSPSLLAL
# Rpn11 block: Rpn11 (human) deubiquitinase inhibition; AID 588493; O00487; 360,000 compounds, 0.59% hits; human 26S proteasome, Ub4-pepOG fluorescence polarization; 20S core pre-blocked with epoxomicin; inhibition, % at 20 µM;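 active means inhibition at 20 µM, scaled to each plate's controls, above about 33%, limit read from the data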
# GRIN3A LBD mod: NR3A (human) ligand-binding domain modulation. NR3A LBD differential scanning fluorimetry, Tm shift; 0% = protein alone, 100% = glycine-bound protein. Tm shift relative to glycine control, % at 25 µM. 340,000 compounds, 2.5% hits;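 active means melting temperature shift of at least 10% of the positive control shift, at one fixed dose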
# TPT1 inh: C. albicans TPT1 enzyme inhibition | 300,000 compounds, 0.81% hits | recombinant caTPT1, FP RNA substrate dephosphorylation | AID 1962 | inhibition, % at 5 µM;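 active means inhibition above the mean of all tested compounds plus 3 SD, set per screening campaign, cut at about 24% in these data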;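 further: plate controls were DMSO alone for no effect and ferristatin control at 100 nM for full effect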
# ZTA DNA inh: ZTA (EBV) inhibition in EBNA-1 counter-screen | 320,000 compounds, 0.15% hits | P03206 | ZTA-DNA binding, fluorescence polarization | inhibition, % at 11 µM | AID 2234; in the data active means inhibition above about 33%
# * hit, by the source's call; ? = inconclusive; nt = no result shown.
SMILES,EBNA-1 inh,dFosB activator,Rpn11 block,GRIN3A LBD mod,TPT1 inh,ZTA DNA inh
Cn1cc(S(=O)(=O)N2CCOCC2)cc1C(=O)O,nt,0,-2,2,nt,nt
COc1ccccc1-c1nnc(SCC(=O)NCc2c(C)c(Cl)cc(C(C)C)c2O)o1,12,-12,-2,23*,1,3
CC(C)(C)C(=O)Nc1ccc(S(=O)(=O)Nc2nccs2)cc1,4,3,-5,2,-3,-15
O=C(COC(=O)c1ccccc1Cc1ccccc1)Nc1ccc(SC(F)F)cc1,4,-8,1,19*,7,-12
O=C(/C=C/c1cccs1)Nc1ccc([N+](=O)[O-])cc1,3,-4,-3,26*,1,-5
CCC(C)C(Nc1ccc(C(=O)OC)cc1[N+](=O)[O-])C(=O)OC (stereo unspecified),1,-5,-3,12*,4,-20
Cc1ccc(-c2cc(C(=O)O)c3ccccc3n2)c(C)c1,14,-1,-5,0,-3,-3
O=C(c1ccc(C#CC2(O)CCCCC2)cc1)N1CCN(Cc2ccccc2)CC1,3,-10,-3,6,-2,-17
O=C(Nc1ccccc1C(=O)OCC(=O)c1c[nH]c2ccccc12)c1ccco1,16,?,8,26*,1,11
COc1ccc(N(CC(=O)Nc2cccnc2)S(=O)(=O)c2ccc(C)cc2)cc1Cl,-4,-13,-12,-5,-3,0
CCN(CC)S(=O)(=O)c1ccc(OC)c(NC(=O)C2CC(=O)N(c3ccc(C)cc3)C2)c1 (stereo unspecified),1,-3,5,-1,-4,-6
COc1ccc(Nc2nc(NCc3ccco3)nc(N/N=C/c3ccc(O)cc3)n2)cc1,15,42*,-3,19*,-1,24
Cc1cc(NC(=S)N(CCCN2CCOCC2)Cc2ccco2)ccc1Cl,13,-1,-4,13*,-2,-7
COc1cccc(C(=O)Nc2cc(OC)ccc2NC(=O)c2ccco2)c1,-1,-9,9,0,-5,6
COc1ccc(CCNC(=O)COC(=O)COc2ccc(C#N)cc2)cc1,6,-2,-7,0,-4,-4
O=C(NCc1ccccc1)c1ccc(NC(=O)c2ccco2)cc1,-3,8,-1,19*,-4,3
O=C(NC1CCCC1)c1ccc(Cn2c(=O)[nH]c3ccsc3c2=O)cc1,13,-5,-1,0,-1,-1
CCCOc1ccc(/C=N/NC(=O)c2nnn(-c3nonc3N)c2-c2cccs2)cc1OC,6,10,4,-2,0,9
COC(=O)c1ccc(N=NN2CCCCCC2)cc1,1,-7,-1,17*,-2,2
Cc1nc(-c2ccccc2)nc2sc(C(=O)c3ccc(F)cc3)c(N)c12,-4,-9,-5,15*,5,8
CCOC(=O)C1(CC2CC2)CCN(C(=O)c2cccnc2C)CC1,2,-9,10,2,-1,4
O=C(Nc1ccc2c(c1)Cc1ccccc1-2)c1ccco1,-10,-4,-4,22*,2,3
O=c1c2ccccc2nnn1CSc1ccccc1F,2,-9,4,11*,-3,-1
CN1/C(=C\C=N\O)C(C)(C)c2ccccc21,0,4,6,-3,2,1
CC1=C/C(=C\c2ccc(Br)o2)C(=O)O1,-6,-10,5,-1,6,-2
SMILES,EBNA-1 inh,dFosB activator,Rpn11 block,GRIN3A LBD mod,TPT1 inh,ZTA DNA inh
CC(=O)NCCC(=O)Nc1nc(-c2c[nH]c3ccccc23)cs1,nt,-5,11,5,nt,nt
Cc1cc(N2CCC(C)CC2)n2ncc(-c3ccccc3)c2n1,-3,-15,0,13*,-4,-14
Cc1nn(Cc2ccc(Cl)c(Cl)c2)c(C)c1NC(=O)c1cc(-c2ccc3c(c2)OCO3)on1,15,-11,11,1,4,-5
Cc1cc(C)c(S(=O)(=O)N2CCN(C(=O)C3CCCO3)CC2)c(C)c1 (stereo unspecified),nt,2,-3,1,nt,-18
Fc1ccc(Nc2nc(NCc3ccco3)c3ccccc3n2)cc1,-3,53*,-2,10*,-3,-2
Clc1ccc(/C=C/c2nc3ccccc3[nH]2)cc1,-1,-1,3,13*,1,-7
OCCCCc1nccc2c1[nH]c1ccccc12,13,-4,7,12*,-2,6
CN1CCN(C(=O)c2ccc3c(c2)NC(=O)/C(=C/c2ccccc2)S3)CC1,7,2,0,-3,-2,-10
Cc1ccccc1S(=O)(=O)N(C)C[C@@H]1OCc2ccccc2-c2c(n(C)c3ccccc23)C(=O)N([C@H](C)CO)C[C@@H]1C,nt,nt,2,nt,nt,nt
O=c1[nH]c2cc3c(cc2cc1C(c1nnnn1C1CCCC1)N1CCCc2ccccc21)OCCO3 (stereo unspecified),nt,-5,13,1,nt,nt
CCCCOc1ccc(-c2cc(C(=O)NNC(=S)NCC)c3ccccc3n2)cc1,8,-14,20,17*,1,-3
Cc1cccc(C(=O)NC(=S)Nc2ccc3[nH]c(=O)[nH]c3c2)c1,-2,13,-1,-2,-5,-16
S=C(NCc1ccc2[nH]c3c(c2c1)CCCC3)Nc1ccccc1Cl,-5,-1,14,11*,1,2
O=C(OCC(=O)C12CC3CC(CC(C3)C1)C2)c1ccc(O)cc1O,8,-12,1,29*,2,13
Cc1ccc(NC(=O)CSCC(=O)NC2=NCCS2)cc1,nt,-8,3,-2,nt,-7
COC(=O)c1ccc(NC(=S)NCCc2ccc(OC)cc2)cc1,-17,-5,-1,10,-2,4
CCOC(=O)Cc1csc(NC(=O)c2ccc3ncsc3c2)n1,-3,-13,9,0,5,-3
CCOC(=O)C1=C(C)NC(=O)NC1C(C)C (stereo unspecified),0,-1,-2,0,2,-4
CC1CC(=O)Nc2ccccc2N1S(=O)(=O)c1ccccc1 (stereo unspecified),-8,2,0,1,2,-7
CCCCc1cc(=O)oc2c(C)c(OCc3nn[nH]n3)ccc12,-14,-5,2,0,-3,10
N#CCC(=O)Nc1ccc(C(=O)NNC(=S)NC2CCCCC2)cc1,nt,nt,4,29*,nt,nt
CC(=O)Nc1cccc(NC(=S)Nc2ccc(F)c(Cl)c2)c1,-1,-7,2,12*,-3,-3
Cc1cccc(C)c1NC(=O)CN(C)C(=O)C1=COCCO1,nt,-1,-11,2,nt,-9
